Among the data in PubChem BioAssay (NCI) are growth values, retold here.

SMILES strings stand for the structures. “And” between values parts separate entries of the source, which are not always exact repeats. Equal values may be shown once. This is part of a sample that, as a whole, favours compounds with a hit. Of some 83,000 tested, about 20% had one in any assay.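 Method: cells in 96-well plates; compound added at one concentration; 48 h incubation; percent growth measured; values under 10 scored active.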 The source made the active and inactive calls. Where a SMILES comes first, the peptide text is derived from it. [ ]: non-standard residue; d: D form. ξ: configuration not given here. ξV = CC(C)C(N)C(=O)O

One assay relates to SNB-75 CNS. The assay is described as follows: NCI-60 one-dose screen, 48 h (100 = growth as untreated, 0 = no growth, -100 = all killed). Particulars: 0.0025 µM. How it is done:
Growth inhibition of the SNB-75 human tumor cell line is measured as a screen for anti-cancer activity. Cells are grown in 96 well plates and exposed to the test compound for 48 hours. Compounds are tested at a single concentration, which is 10^-5 M for most compounds. The reported endpoint is percent growth (GI% or GIPRCNT), where numbers from 0 - 100% represent growth inhibition, and numbers from -100% - 0 represent cell death. For example, a value of 40 represents 60% growth inhibition. A value of 0 means no net growth occurred over the course of the experiment. A value of -40 indicates 40% of cells at the beginning of the experiment died by the end of the experiment. A value of -100 means all cells are dead at the end of the experiment.
NCI-60 Human Tumor Cell Lines Screen was performed using the standard one-dose NCI protocol, which is described in more detail at https://dtp.cancer.gov/discovery_development/nci-60/default.htm.
Compounds with GIPRCNT values below 10 were considered active. Activity score was based on GIPRCNT using the following formula: […]
Score is 0 for GIPRCNT values of 100 or above, 50 for GIPRCNT values of 0, and 100 for GIPRCNT values of -100.
For the compound `COc1cccc2c1C(=O)c1c(O)c3c(c(O)c1C2=O)C[C@@](O)(C(=O)CO)C[C@@H]3OC1CC(N)C(O)C(C)O1` (stereo not given in full), the growth is 98% (inactive).

Still in this assay, the particulars now being: 1 µM.
As to `COc1cccc2c1C(=O)c1c(O)c3c(c(O)c1C2=O)C[C@@](O)(C(=O)CO)C[C@@H]3OC1CC(N)C(O)C(C)O1` (stereo not given in full), the growth was 33% (inactive).

The assay is the same for the next values; noted with them: 2.5 µM.
Take `COc1cccc2c1C(=O)c1c(O)c3c(c(O)c1C2=O)C[C@@](O)(C(=O)CO)C[C@@H]3OC1CC(N)C(O)C(C)O1` (stereo not given in full): the growth is 7.99% (active).

Still in this assay, the particulars now being: 10 µM.
Take `CCCCCC(C)c1ccc(O)c(C)c1` (stereo not given): the growth was 92.1% (inactive). Same read-out and setting: with `COc1ccc(CC(=O)c2ccc(O)cc2O)cc1` the figure was 111% (inactive); with `CCN1/C(=C/C=C/C=C/c2sc3ccccc3[n+]2CC)Sc2ccccc21`, -45.6% (active); with `CN(C)C(=S)SC(=S)N(C)C`, 97.2% (inactive) and 89.7% (inactive). Same read-out and setting: with `CCCCCCCCCCCC[N+](C)(C)Cc1ccccc1` the figure was -12.7% (active); with `NNc1ccc2ccccc2c1`, 79.1% (inactive) and 75.7% (inactive); with `CS(=O)(=O)OC1CC(n2ccc(=O)[nH]c2=O)OC1COC(c1ccccc1)(c1ccccc1)c1ccccc1` (stereo not given), 103% (inactive). On the same count and under the same terms, with `CSC1SCC2C(=O)N(C)C(C(C)C)C(=O)OCC(NC(=O)c3cnc4ccccc4n3)C(=O)NC(C)C(=O)N(C)C1C(=O)N(C)C(C(C)C)C(=O)OCC(NC(=O)c1cnc3ccccc3n1)C(=O)NC(C)C(=O)N2C` (stereo not given) the figure was -80.2% (active); with `Nc1c2ccccc2nc2ccccc12`, 33.1% (inactive) and 51.8% (inactive) and 89.3% (inactive).

As for `CCCCCCCCCCCCCCCCCCOCC(COP(=O)([O-])OCC[N+](C)(C)C)OC` (stereo not given), the growth is 84.4% (inactive). The same measure, in the same setting: with `NC1=C(Cl)C(=O)c2ccccc2C1=O` the figure was -0.135% (active); with `COc1cccc2c1C(=O)c1c(O)c3c(c(O)c1C2=O)C[C@@](O)(C(=O)CO)C[C@@H]3OC1CC(N)C(O)C(C)O1` (stereo not given in full), -61.7% (active). Same read-out and setting: with `OC(CN1CCCC2CCCCC21)c1cc2ccccc2c2ccccc12` (stereo not given) the figure was 12.5% (inactive); with `CC(C)(C)CC(C)(C)c1ccc(OCCO)cc1`, 101% (inactive).

Take `COC1OCC(O)C(O)C1O` (stereo not given): the growth is 80.8% (inactive). As to `CC(=O)OCC(OC(C)=O)C(OC(C)=O)C(OC(C)=O)C(OC(C)=O)C(/C=N/Nc1ccccc1)=N/Nc1ccccc1` (stereo not given), the growth was 87.4% (inactive).

With `CC1=CC(C)=Nc2ccc(Cl)cc2N1`, the growth was 90.4% (inactive). Still for that read-out and setting: with `OCC(O)C(O)C(O)C(/C=N/Nc1ccccc1)=N/Nc1ccccc1` (stereo not given) the figure was 66.3% (inactive); with `CCN(CC)c1ccc(NC(C(=O)c2ccccc2)c2ccccc2)cc1` (stereo not given), 81.7% (inactive). Turning to `CCCCCCCCCCCCSC(=NC)NC`, the growth is 74.8% (inactive) and 82.3% (inactive). Still for that read-out and setting: the result for `CC(C)C(NC(=O)CN)C(=O)O` (stereo not given) (H-Gly-[ξV]-OH) reads 104% (inactive) and 84.7% (inactive); that for `COc1c(O)cc2oc3cc(O)c(CC=C(C)C)c(O)c3c(=O)c2c1CC=C(C)C`, 82.7% (inactive); that for `O=[N+]([O-])C1=C(c2ccccc2)SC=C(c2ccccc2)S1`, 92.7% (inactive).

In the case of `COc1cccc2c1C(=O)c1c(O)c3c(c(O)c1C2=O)C[C@@](O)(C(C)=O)C[C@@H]3OC1CC(N)C(O)C(C)O1` (stereo not given in full), the growth was -82.7% (active). As to `NNc1c2ccccc2nc2ccccc12`, the growth is 55% (inactive). Still for that read-out and setting: with `Nc1nc(=S)c2ncn(C3OC(CO)C(O)C3O)c2[nH]1` (stereo not given) the figure was 101% (inactive) and 27.5% (inactive); with `Oc1ccc(N=Nc2ccccn2)c(O)c1`, 54.6% (inactive); with `COC(=O)C1=COC(C)C2C[n+]3ccc4c([nH]c5ccccc54)c3CC12` (stereo not given), 83.3% (inactive) and 92.8% (inactive). Turning to `Cc1cc(O)c(C(C)C)cc1Cl`, the growth is 93.2% (inactive). Same read-out and setting: with `Cc1nc(N=C(N)N)nc2ccc3ccccc3c12` the figure was -10.3% (active); with `O=c1ccn(C2CC(O)C(COC(c3ccccc3)(c3ccccc3)c3ccccc3)O2)c(=O)[nH]1` (stereo not given), 83.2% (inactive). Same read-out and setting: the result for `O=C1C=C(O)c2ccccc2C1=O.[Ag]` reads 87.9% (inactive); that for `Nc1ccc2cc3ccc(N)cc3nc2c1`, 101% (inactive). `Cc1cc(NS(=O)(=O)c2ccc(N=Nc3cc(N=Nc4ccc(S(=O)(=O)Nc5cc(C)nc(C)n5)cc4)c4c(NC(=O)C(Cl)Cl)cccc4c3OC(=O)C(Cl)Cl)cc2)nc(C)n1` (tested in a mixture with another compound): the growth is 75.6% (inactive) and 61.7% (inactive). On the same count and under the same terms, the result for `CC[N+](CC)=c1ccc2nc3c(cc(N)c4ccccc43)oc-2c1` reads -73.4% (active). Same read-out and setting: the result for `Clc1cc(Cl)c(Cl)nn1` reads 107% (inactive).

The same assay, now with this note: 100 µM.
`O=c1ccn(C2CC(O)C(COC(c3ccccc3)(c3ccccc3)c3ccccc3)O2)c(=O)[nH]1` (stereo not given): the growth is 57.8% (inactive).
